We go through eight molecules from PubChem BioAssay (NCI).

This is part of a sample that, as a whole, favours compounds with a hit. Of some 83,000 tested, about 20% had one in any assay.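 Growth was measured after 48 h exposure to one concentration of compound in 96-well plates. Values under 10 count as active.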 Values without a mark were called inactive. Activity calls are given as the source filed them.

Some test systems named below: NCI-H23 lung; NCI-H226 lung; NCI-H322M lung; HOP-62 NSCLC; NCI-H460 lung; HOP-92 NSCLC; NCI-H522 lung; A549/ATCC NSCLC; 786-0 renal; COLO 205 colon; DU-145 prostate; K-562 leukemia; MDA-MB-231 breast; RXF 393 renal; SF-268 CNS; SF-295 CNS; SF-539 CNS; UACC-257 melanoma; M14 melanoma.
What all share (assay): NCI-60 one-dose screen, 48 h (100 = growth as untreated, 0 = no growth, -100 = all killed)
What all share (conditions): 10 µM

Turning to `CC1(C)CC(=O)c2c(nc3ccc(Cl)cc3c2-c2ccccc2)C1`, the growth with NCI-H23 lung was 89.9%; with NCI-H226 lung it was 97.6%; in the test with NCI-H322M lung it was 103%; in the test on HOP-62 NSCLC, 92.1%; in the test on NCI-H460 lung, 90.1%; in the test with HOP-92 NSCLC it was 45.6%. The growth was 73% in the test on NCI-H522 lung; 95.7% in the test on A549/ATCC NSCLC; 101% with 786-0 renal; 94.5% in the test with COLO 205 colon; 106% with DU-145 prostate; 55.7% with K-562 leukemia. Besides, the growth in the test with MDA-MB-231 breast is 85%; in the test with RXF 393 renal it was 3.11% (active); in the test on SF-268 CNS, 90.9%; in the test on SF-295 CNS, 76%; in the test on SF-539 CNS it was 97.9%; with UACC-257 melanoma, 106%. Also, the growth in the test with M14 melanoma is 99.9%.

In the case of `CCOc1nc(-c2ccccc2)cc2c(O)c(C(=O)N/N=C/c3ccc(OC)cc3)[nH]c(=O)c12`, the growth in the test with NCI-H23 lung was 97.9%; with NCI-H226 lung, 109%; in the test on NCI-H322M lung it was 124%; in the test with HOP-62 NSCLC, 105%; in the test with NCI-H460 lung it was 101%; in the test on HOP-92 NSCLC, 74.6%. The growth in the test on NCI-H522 lung was 83.1%; with A549/ATCC NSCLC, 110%; in the test with 786-0 renal, 116%; in the test on COLO 205 colon, 87.7%; in the test with DU-145 prostate, 122%; in the test on K-562 leukemia, 74.4%. In addition, the growth in the test on MDA-MB-231 breast is 126%; with RXF 393 renal, 6.86% (active); in the test on SF-268 CNS, 112%; in the test with SF-295 CNS it was 91%; with SF-539 CNS it was 93.2%; with UACC-257 melanoma, 130%. Also, the growth in the test on M14 melanoma was 110%.

In the case of `COc1ccc(Cn2cc3c(c2-c2cc(OC)c(OC)c(OC)c2)CCc2cnoc2-3)cc1N`, the growth in the test on NCI-H23 lung is 15.8%; in the test with NCI-H226 lung, 12.7%; in the test on NCI-H322M lung, 14.9%; with HOP-62 NSCLC, 47.4%; in the test on NCI-H460 lung, -9.29% (active); in the test on HOP-92 NSCLC, 80.8%. In addition, the growth was 32.3% in the test on NCI-H522 lung; 28.5% with A549/ATCC NSCLC; 15.8% in the test with 786-0 renal; -29.1% (active) in the test on COLO 205 colon; 1.73% (active) in the test with DU-145 prostate; 15% with K-562 leukemia. Also, the growth in the test with MDA-MB-231 breast was 19.5%; in the test on RXF 393 renal, 35%; in the test with SF-268 CNS it was 15.4%; in the test on SF-295 CNS, -16.9% (active); in the test on SF-539 CNS, 5.21% (active); with UACC-257 melanoma, 65.9%. Further, the growth with M14 melanoma is 6.22% (active).

As for `Nc1cc2c(cc1Cl)-c1ccc(Cl)cc1C2=O`, the growth is 98.3% with NCI-H23 lung; 105% with NCI-H226 lung; 103% with NCI-H322M lung; 90.2% in the test on HOP-62 NSCLC; 96.6% in the test with NCI-H460 lung; 78.1% in the test with HOP-92 NSCLC. Moreover, the growth in the test on NCI-H522 lung was 90.3%; in the test on A549/ATCC NSCLC it was 85.7%; with 786-0 renal it was 103%; in the test with COLO 205 colon it was 95.1%; in the test on DU-145 prostate, 105%; with K-562 leukemia it was 89.9%. Also, the growth in the test with MDA-MB-231 breast was 82.5%; with RXF 393 renal, 131%; with SF-268 CNS it was 93.8%; with SF-295 CNS, 115%; in the test with SF-539 CNS, 78.2%; in the test on UACC-257 melanoma, 103%. In addition, the growth with M14 melanoma is 104%.

For the molecule `Cn1cnc([N+](=O)[O-])c1Sc1nnc(-c2ccccc2)c(-c2ccccc2)n1`, the growth was 79.5% in the test with NCI-H23 lung; 77.1% in the test on NCI-H226 lung; 102% with NCI-H322M lung; 97.3% in the test with HOP-62 NSCLC; 113% in the test with NCI-H460 lung; 71.1% with HOP-92 NSCLC. Also, the growth is 85.4% with NCI-H522 lung; 114% in the test on A549/ATCC NSCLC; 85.4% in the test with 786-0 renal; 90.2% in the test with COLO 205 colon; 81.9% in the test with DU-145 prostate; 51% with K-562 leukemia. Further, the growth with MDA-MB-231 breast was 102%; with SF-268 CNS, 85.1%; in the test on SF-295 CNS, 87.7%; in the test on SF-539 CNS it was 111%; with UACC-257 melanoma, 79.9%; in the test with M14 melanoma, 76.9%.

Consider `COc1ccccc1Cn1cc2c(c1-c1ccccc1)CCc1cnoc1-2`, for which the growth in the test on NCI-H23 lung is 36.9%; in the test with NCI-H226 lung, 59.9%; with NCI-H322M lung, 35.1%; in the test on HOP-62 NSCLC, 34.7%; in the test with NCI-H460 lung, 10.7%; with HOP-92 NSCLC, 53.1%. For the same molecule, the growth was 42.1% in the test with NCI-H522 lung; 46.6% with A549/ATCC NSCLC; 33.5% with 786-0 renal; 19.6% in the test on COLO 205 colon; 51.8% in the test on DU-145 prostate; 19% with K-562 leukemia. The growth is 56% in the test with MDA-MB-231 breast; 38.3% with RXF 393 renal; 37.5% in the test with SF-268 CNS; -3.81% (active) in the test on SF-295 CNS; 11% in the test with SF-539 CNS; 50% in the test on UACC-257 melanoma. Also, in the test on M14 melanoma, the growth was 34.5%.

Take `COc1cc(NS(C)(=O)=O)ccc1Nc1c2ccc(Cl)cc2nc2c(OC)cccc12`: the growth was -23.6% (active) with NCI-H23 lung; -37.4% (active) with NCI-H226 lung; 57.5% with NCI-H322M lung; -14.3% (active) with HOP-62 NSCLC; -46.9% (active) in the test with NCI-H460 lung; 14.5% with HOP-92 NSCLC. In addition, the growth with NCI-H522 lung was -6.02% (active); with A549/ATCC NSCLC it was -7.09% (active); in the test with 786-0 renal it was -39.5% (active); in the test on COLO 205 colon, 34.3%; with DU-145 prostate, -43.6% (active); with K-562 leukemia, 13.4%. Also, the growth was 62.6% with MDA-MB-231 breast; -11.3% (active) with RXF 393 renal; 9.76% (active) in the test with SF-268 CNS; 14.5% with SF-295 CNS; -53.8% (active) in the test with SF-539 CNS; 34.2% in the test with UACC-257 melanoma. In addition, in the test on M14 melanoma, the growth was 14.1%.

With `COc1ccc(/C(=C/c2cc(OC)c(OC)cc2[N+](=O)[O-])C(=O)O)cc1`, the growth with NCI-H23 lung is 103%; in the test with NCI-H226 lung it was 101%; in the test with NCI-H322M lung, 118%; in the test with HOP-62 NSCLC, 94.1%; with NCI-H460 lung it was 110%; in the test with HOP-92 NSCLC, 97.2%. Also, the growth in the test with NCI-H522 lung was 107%; with A549/ATCC NSCLC, 108%; in the test on 786-0 renal, 106%; in the test with COLO 205 colon it was 127%; with DU-145 prostate it was 124%; with K-562 leukemia, 94.6%. In addition, the growth was 96.7% in the test on MDA-MB-231 breast; 126% with RXF 393 renal; 111% in the test on SF-268 CNS; 121% in the test on SF-295 CNS; 99.6% in the test on SF-539 CNS; 118% in the test on UACC-257 melanoma. For the same molecule, in the test with M14 melanoma, the growth is 104%.
